Laboratory results as given in PubChem BioAssay AID1159580 (chemical genetic matrix, 2015).
About 2,000 (36%) of roughly 5,500 compounds were called active. About 18% were inconclusive and are not listed. No stated cut-off is given here; in the data, active means normalized growth mostly below about 0.91 (no sharp cut-off); inconclusive means no clear call, values can overlap the other calls; inactive means mostly above about 0.92. This is one part of the list.

Test: chemical genetic growth profiling, strain panel (AID 1159580);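 further: tested at 20 µM; growth read once vehicle control cultures reached saturation at 30 °C; 1 = growth at the plate median or of vehicle wells; lower values mean less growth of the strain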
Conditions: S. cerevisiae deletion strains, growth OD

Measured: normalized growth

NC(N)=NOCC[C@H](N)C(=O)O
inactive: locus YAL013W, strain DEP1, active compounds read low 0.991 | locus YAL021C, strain ccr4, active compounds read low 1.01 | locus YAL026C, strain drs2, active compounds read low 1.01 | locus YAL030W, strain snc1, active compounds read low 1 | locus YBL061C, strain skt5, active compounds read low 1.02 | locus YBR009C, strain hhf1, active compounds read low 1.01 | locus YBR021W, strain FUR4, active compounds read low 1 | locus YBR023C, strain chs3, active compounds read low 1.02 | locus YBR171W, strain sec66, active compounds read low 1.02 | locus YBR229C, strain ROT2, active compounds read low 0.993 | locus YBR231C, strain swc5, active compounds read low 1.02 | locus YBR279W, strain paf1, active compounds read low 1.01 | locus YCL011C, strain gbp2, active compounds read low 1.03 | locus YCL016C, strain dcc1, active compounds read low 1.01 | locus YCL029C, strain bik1, active compounds read low 0.983 | locus YCL061C, strain MRC1, active compounds read low 1.01 | locus YCL069W, strain vba3, active compounds read low 1.01 | locus YCR088W, strain abp1, active compounds read low 1.01 | locus YDL005C, strain med2, active compounds read low 1.01 | locus YDL035C, strain GPR1, active compounds read low 0.985 | locus YDL040C, strain nat1, active compounds read low 1.01 | locus YDL074C, strain BRE1, active compounds read low 1.02 | locus YDL101C, strain DUN1, active compounds read low 0.99 | locus YDL134C, strain PPH21, active compounds read low 0.999 | locus YDL185W, strain tfp1, active compounds read low 0.975 | locus YDL192W, strain arf1, active compounds read low 0.983 | locus YDR001C, strain nth1, active compounds read low 1.01 | locus YDR069C, strain doa4, active compounds read low 1.02 | locus YDR101C, strain arx1, active compounds read low 1.01 | locus YDR137W, strain rgp1, active compounds read low 1.01 | locus YDR150W, strain NUM1, active compounds read low 0.984 | locus YDR159W, strain sac3, active compounds read low 1.01 | locus YDR162C, strain NBP2, active compounds read low 1.02 | locus YDR195W, strain ref2 0.996 | locus YDR297W, strain sur2, active compounds read low 1.01 | locus YDR318W, strain mcm21, active compounds read low 0.983 | locus YDR334W, strain swr1, active compounds read low 1.02 | locus YDR335W, strain msn5, active compounds read low 1.01 | locus YDR388W, active compounds read low 0.999 | locus YDR392W, strain spt3, active compounds read low 1.01 | locus YDR502C, strain sam2, active compounds read low 0.995 | locus YEL003W, strain gim4, active compounds read low 1.02 | locus YEL037C, strain rad23, active compounds read low 1.01 | locus YEL061C, strain CIN8 (second series), active compounds read low 1.02 | locus YEL061C, strain CIN8, active compounds read low 0.992 | locus YER015W, strain faa2, active compounds read low 1.01 | locus YER016W, strain bim1, active compounds read low 1.01 | locus YER110C, active compounds read low 0.984 | locus YER111C, strain swi4, active compounds read low 1.01 | locus YER155C, strain BEM2 (second series), active compounds read low 1.01 | locus YER155C, strain BEM2, active compounds read low 0.978 | locus YER167W, strain BCK2, active compounds read low 0.978 | locus YFR010W, strain ubp6, active compounds read low 1.01 | locus YGL078C, strain dbp3, active compounds read low 0.994 | locus YGL086W, strain mad1, active compounds read low 0.978 | locus YGL167C, strain pmr1, active compounds read low 1.01 | locus YGL173C, strain kem1, active compounds read low 1 | locus YGL227W, strain vid30, active compounds read low 1.02 | locus YGL240W, strain doc1, active compounds read low 1.02 | locus YGL248W, strain PDE1, active compounds read low 0.994 | locus YGL253W, strain hxk2, active compounds read low 1.01 | locus YGR078C, strain PAC10, active compounds read low 1.04 | locus YGR135W, strain pre9, active compounds read low 1.03 | locus YGR229C, strain SMI1, active compounds read low 1.02 | locus YGR252W, strain gcn5, active compounds read low 1.01 | locus YHR013C, strain ard1, active compounds read low 1.04 | locus YHR027C, strain rpn1, active compounds read low 1 | locus YHR030C, strain SLT2, active compounds read low 0.978 | locus YHR079C, strain IRE1 (second series), active compounds read low 0.985 | locus YHR094C, strain hxt1, active compounds read low 0.988 | locus YHR129C, strain ARP1, active compounds read low 0.991 | locus YHR142W, strain chs7, active compounds read low 1.03 | locus YHR200W, strain rpn10, active compounds read low 0.986 | locus YIL066C, strain RNR3, active compounds read low 0.979 | locus YIL073C, strain SPO22, active compounds read low 0.915 | locus YIL125W, strain kgd1, active compounds read low 0.992 | locus YIR030C, strain dcg1, active compounds read low 0.98 | locus YJL092W, strain hpr5, active compounds read low 1.01 | locus YJL095W, strain BCK1 (second series), active compounds read low 1.02 | locus YJL095W, strain BCK1, active compounds read low 1.04 | locus YJL115W, strain asf1, active compounds read low 1.01 | locus YJL129C, strain trk1, active compounds read low 1.03 | locus YJL134W, strain LCB3, active compounds read low 0.987 | locus YJL154C, strain vps35, active compounds read low 1.01 | locus YJL164C, strain tpk1, active compounds read low 1.01 | locus YJL166W, strain qcr8, active compounds read low 1.02 | locus YJL168C, strain set2, active compounds read low 0.988 | locus YJL187C, strain SWE1 (second series), active compounds read low 1.01
